Compound activity deposited in PubChem BioAssay by Sanford-Burnham Center for Chemical Genomics.
Only some compounds are listed: those with a hit (about 31% of all), similar ones and a draw of the others.
PLAP act: human PLAP activation; purified PLAP enzyme, luminescent substrate read-out; hits give high values; activation fold at 20 µM; 96,000 tested, 1.2% active; AID 696; in the data active = activation fold above about 2
Target sequence (P05187 whole entry, looked up): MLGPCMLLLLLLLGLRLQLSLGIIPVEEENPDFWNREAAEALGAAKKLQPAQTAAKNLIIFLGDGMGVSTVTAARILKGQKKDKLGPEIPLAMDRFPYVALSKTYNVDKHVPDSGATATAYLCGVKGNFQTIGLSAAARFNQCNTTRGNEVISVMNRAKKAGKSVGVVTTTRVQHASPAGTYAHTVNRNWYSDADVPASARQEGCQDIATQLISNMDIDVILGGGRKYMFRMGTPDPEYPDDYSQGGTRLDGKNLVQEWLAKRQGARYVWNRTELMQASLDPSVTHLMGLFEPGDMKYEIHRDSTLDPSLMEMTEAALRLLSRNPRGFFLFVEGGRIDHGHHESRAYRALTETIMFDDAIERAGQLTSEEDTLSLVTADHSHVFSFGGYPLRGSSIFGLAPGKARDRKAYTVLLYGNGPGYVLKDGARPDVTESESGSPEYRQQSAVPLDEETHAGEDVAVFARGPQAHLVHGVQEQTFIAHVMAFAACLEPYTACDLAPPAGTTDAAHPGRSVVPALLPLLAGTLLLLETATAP
CYP2C19 inhib: inhibitors of human CYP2C19. P33261. CYP2C19 Supersomes, luciferin-H EGE luminescence, 30 min. 96,000 tested, 21% active. inhibition, % at 5 µM;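 active = CYP2C19 inhibition above a set limit at 5 µM in the primary screen, cut at about 50% in these data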;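 also: plate controls were negative control wells for no effect and 2.5 mM tranylcypromine positive control for full effect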
CYP2C9 inh: inhibitors of human CYP2C9; inhibition, % at 5 µM; P11712; CYP2C9 Supersomes, luciferin-H conversion, luminescence; 96,000 tested, 20% active;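 active = blocking of liver enzyme CYP2C9 beyond about 50% at 5 µM, limit read from the data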
CYP2C19 act: activators of human cytochrome P450 2C19; P33261; 96,000 tested, under 10 active; activation factor at 5 µM; recombinant CYP2C19, luciferin-H EGE luminescence; hits give high values; 0 = fully inhibited enzyme, 1 = untreated enzyme;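 active = activation factor of at least 2 at 5 µM in the primary screen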;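 also: 0 = wells with 2.5 mM tranylcypromine and 1 = vehicle-only wells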
CYP2C9 act: increases human cytochrome P450 2C9 activity. 96,000 tested, 1.4% active. P11712. activation factor at 5 µM. recombinant CYP2C9, luciferin-H conversion, luminescence; hits give high values; factor 1 = untreated enzyme, 0 = blocked;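 active = activation factor of 2 or more for CYP2C9 at a 5 µM dose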;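 also: 0 = sulfaphenazole-blocked wells and 1 = vehicle-only wells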
Active calls of the source: *.

SMILES | PLAP act | CYP2C19 inhib | CYP2C9 inh | CYP2C19 act | CYP2C9 act
Cc1ccc(OCCNC(=O)c2cc(-n3cnnc3)ccc2Cl)cc1C | 1.2 | 45 | 6 | 0.6 | 0.9
COc1cccc(-c2nc(CS(=O)CC(=O)NCc3ccccc3)c(C)o2)c1 (stereo unspecified) | 1.4 | 54* | 58* | 0.5 | 0.4
CC(=O)Nc1ccc(S(=O)(=O)NCc2csc(-c3cccnc3)n2)cc1 | 0.9 | -4 | -3 | 1 | 1
Cc1ccc(OCC(=O)NCc2ccccn2)c(Br)c1 | 0.9 | 61* | -1 | 0.4 | 1
COc1cc(OC)c(C2=NOC(C(=O)N3CCc4ccccc4C3)C2)cc1Cl (stereo unspecified) | 1.8 | 59* | -113 | 0.4 | 2.1*
O=C(NC1CCCCCCC1)NC1CCCCC1 | 0.9 | 16 | 9 | 0.8 | 0.9
Cc1ccc(NC(=O)NCCN2C(=O)C3C4C=CC(C4)C3C2=O)cc1 (stereo unspecified) | 0.9 | 91* | 13 | 0.1 | 0.9
Cc1nc2ncnn2c(C)c1CCC(=O)N1CCOCC1 | 1 | -14 | -2 | 1.1 | 1
CC(=O)C1=C(O)C(=O)N(CCC(=O)O)C1c1cccc(F)c1 (stereo unspecified) | 1 | -3 | -16 | 1 | 1.2
CCN1CCN(C(=O)CS(=O)(=O)Cc2nc(-c3ccc(C)cc3)oc2C)CC1 | 1.3 | 4 | 20 | 1 | 0.8
COc1cc(NC(=O)c2nccnc2C(=O)O)cc(OC)c1 | 0.9 | 6 | -1 | 0.9 | 1
COc1ccc2c(c1)NC1(O)c3ccccc3C(=O)C21O (stereo unspecified) | 0.9 | -9 | -50 | 1.1 | 1.5
COc1cccc(C2=CC(c3ccccc3)n3nnnc3N2)c1 (stereo unspecified) | 0.8 | 82* | 79* | 0.2 | 0.2
COC(=O)c1cc(NC(=O)C2CC=CCC2C(=O)O)cc(C(=O)OC)c1 (stereo unspecified) | 1 | -5 | 38 | 1 | 0.6
Cc1cc(Cl)c(OCCCSc2nc(C)cc(=O)[nH]2)c(Br)c1 | 1 | 9 | 26 | 0.9 | 0.7
CC1CCCCN1C(=O)CSc1nc2ccccc2n1CC(=O)N1CCc2ccccc21 (stereo unspecified) | 1.6 | 82* | 99* | 0.2 | 0
CCOC(=O)c1sc(NC(=O)CSc2nc(C)cc(C)c2C#N)c(C#N)c1C | 1.1 | -11 | 12 | 1.1 | 0.9
CNCCCNCc1ccc(SC)cc1 | 0.8 | 1 | 3 | 1 | 1
CCc1c(C(=O)Nc2cc(C)cc(C)c2)[nH]c(C)c1C(C)=O | 0.8 | 44 | 60* | 0.6 | 0.4
CC(=O)Cc1nsc(Nc2ccc3c(c2)OCCO3)n1 | 1.4 | 45 | 72* | 0.6 | 0.3
CCCCCCCCn1c(N2CCN(c3cccc(Cl)c3)CC2)nc2c1c(=O)[nH]c(=O)n2C | 1.7 | 15 | 52* | 0.9 | 0.5
CCOC(=O)CNC(=O)c1sc2ncnc(N3CCc4ccccc4C3)c2c1C | 1.9 | 79* | 98* | 0.2 | 0
NC(=O)c1ccc(-n2nnnc2SCc2ccccc2)cc1 | 1.1 | 87* | 46 | 0.1 | 0.5
CCC(=O)Nc1cc(C(F)(F)F)ccc1N1CCOCC1 | 1.1 | 32 | 30 | 0.7 | 0.7
COc1ccc2cc(CN(CCc3ccccc3)Cc3nnnn3Cc3ccco3)c(=O)[nH]c2c1 | 1.7 | 96* | 100* | 0 | 0
SMILES | PLAP act | CYP2C19 inhib | CYP2C9 inh | CYP2C19 act | CYP2C9 act
O=C(c1ccc(N2CCCCS2(=O)=O)cc1)N1CCN(c2ccc(N3CCOCC3)nn2)CC1 | 1.3 | -10 | 1 | 1.1 | 1
CCOc1ccc(CCN2C(=O)C3C4C=CC(C4)C3C2=O)cc1OCC (stereo unspecified) | 1.1 | 53* | 9 | 0.5 | 0.9
CCOC(=O)N1CCN(S(=O)(=O)c2cccs2)CC1 | 0.8 | 57* | 24 | 0.4 | 0.8
COc1ccc(S(=O)(=O)Nc2ccccn2)cc1OC | 1.2 | 8 | -14 | 0.9 | 1.1
Cc1nnc2c3ccccc3c(-c3cccc4ccccc34)nn12 | 1 | 61* | 8 | 0.4 | 0.9
CCOC(=O)c1c(N)sc2c1CCSC2 | 0.9 | 11 | 16 | 0.9 | 0.8
O=C(Nc1nccs1)c1ccc(CSc2nnnn2-c2ccccc2)cc1 | 1.1 | 92* | 92* | 0.1 | 0.1
COc1ccc(NC(=S)NCCc2ccccc2)c(OC)c1 | 0.9 | 90* | 16 | 0.1 | 0.8
Cn1cc(Cl)c(-c2nc3ccccc3[nH]2)n1 | 0.9 | 62* | 32 | 0.4 | 0.7
Cc1[nH]nc(SCC(=O)N2CCC(C)CC2)c1[N+](=O)[O-] | 1.3 | 48 | 20 | 0.5 | 0.8
Cc1cc(C)c(NC2=NS(=O)(=O)c3ccccc32)c(C)c1 | 1.1 | -8 | 3 | 1.1 | 1
Cn1cnnc1SCCNS(=O)(=O)c1ccccc1 | 1.1 | 3 | -3 | 1 | 1
Cn1cccc1C(=O)OCc1csc(-c2ccccc2)n1 | 1 | -4 | -18 | 1 | 1.2
CCOC(=O)N1CCN(S(=O)(=O)c2ccc(OC)c3ccccc23)CC1 | 1.4 | 40 | -22 | 0.6 | 1.2
CCN(c1ccccc1)S(=O)(=O)c1ccc(F)c(C(=O)O)c1 | 1.1 | -19 | -7 | 1.2 | 1.1
CCOC(=O)C(=O)/C(=C\N(C)C)c1onc(-c2ccccc2Cl)c1C(=O)OC | 1.6 | 44 | 67* | 0.6 | 0.3
COC(=O)Cc1[nH]nc2c1C(C1C=CCCC1)C(C#N)=C(N)O2 (stereo unspecified) | 2* | 70* | 60* | 0.3 | 0.4
Cc1ccc(OC(=O)Cn2c(C(F)(F)F)nc3ccccc32)cc1 | 1 | 12 | 16 | 0.9 | 0.8
O=C(CCC1COc2ccccc2O1)NCc1ccco1 (stereo unspecified) | 1 | 17 | 19 | 0.8 | 0.8
CN(C)C(CNC(=O)NC1CCCCC1)c1cccnc1 (stereo unspecified) | 0.9 | -1 | -3 | 1 | 1
Cc1ccc(S(=O)(=O)Nc2cccc3ncccc23)s1 | 1.4 | 45 | -154 | 0.6 | 2.5*
Cc1cccc(N2C(=O)C3C4C=CC(C4)C3C2=O)c1 (stereo unspecified) | 0.8 | 26 | 9 | 0.7 | 0.9
O=C(O)c1cc2ccc3ccccc3c2[nH]1 | 1.2 | 8 | 2 | 0.9 | 1
CCC(C)c1c(O)nc(SCc2ccccc2)[nH]c1=O (stereo unspecified) | 1.3 | -22 | -5 | 1.2 | 1.1
COc1cc2cc(Br)cc(Br)c2nc1C | 1.3 | 27 | -73 | 0.7 | 1.7
